What all share (assay): qHTS profiling for inhibitors of Plasmodium falciparum proliferation (AID 504749); note: nearly all actives have a fitted effect of over 60% in size
Conditions in all cases: P. falciparum in erythrocytes, SYBR Green DNA, 72 h; series mostly up to 28.7 µM

In one assay the test system is CP260. The method, boiled down: (§1)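 Quantitative HTS: compounds pinned into medium, infected erythrocytes added (0.3% parasitemia, 2.5% hematocrit), 72 h culture at 37 C under 5% CO2. Saponin/Triton lysis with SYBR Green I, overnight RT, then fluorescence read.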
Another assay deals with CP262. Summed up:
as §1

A further assay concerns CP265. The method, boiled down:
as §1

The next assay has as its system CP266. Summed up: as §1
The test system of another assay is CP268. Summed up: as §1
A further assay has as its system CP269. The method, boiled down:
as §1

In another assay the test system is CP286. Summed up:
as §1

For a further assay, the system named is CP291. The method, boiled down: as §1
In another assay the test system is CP297. Summed up: as §1
Another assay concerns CP305. The method, boiled down: as §1
For a further assay, the system named is CP315. The method, boiled down:
as §1

The next assay deals with CP325. Summed up:
as §1

Another assay relates to CP329. The method, boiled down: as §1
The subject of a further assay is CP335. The method, boiled down:
as §1

For another assay, the system named is DFO2036. Summed up: as §1
Another assay has as its system DIV14. The method, boiled down:
as §1

In another assay the test system is DIV17. Summed up: as §1
The next assay deals with DIV30. The method, boiled down: as §1
In a further assay the test system is Dd2. Summed up:
as §1

The next assay deals with ECU. The method, boiled down:
as §1

Results filed as inconclusive are left out. The source made the active and inactive calls. Calls come from the whole dose curve; as a rule, active = well fitted inhibition curve with a large enough effect; inconclusive = small, poorly fitted or top-dose-only effect; inactive = flat fitted curve, though single readings scatter.
Potency is the fitted concentration of half-maximal effect.

For the compound `CCCCc1ccc2nc(NC(=O)OC)[nH]c2c1`, the Potency entry in the assay with CP260, in the assay on CP262, in the assay on CP265, with CP266, in the assay on CP268 and in the assay on CP269 was “inactive” throughout. In addition, the Potency result with CP286, with CP291, in the assay on CP297, with CP305, in the assay with CP315 and in the assay on CP325 was “inactive” throughout. For the same compound, the Potency entry with CP329, with CP335, in the assay with DFO2036, in the assay with DIV14, in the assay with DIV17 and in the assay on DIV30 was “inactive” in each case. Also, the Potency entry in the assay on Dd2 and in the assay with ECU was “inactive” throughout.

`Cc1cc2cc3c(C)cc(=O)oc3c(C)c2o1`: the Potency result in the assay with CP260, in the assay with CP262, in the assay with CP265, in the assay on CP266, with CP268 and in the assay with CP269 was “inactive” in each case. In addition, the Potency result with CP286, in the assay on CP291, with CP297, with CP305, with CP315 and with CP325 was “inactive” throughout. The Potency entry in the assay on CP329, with CP335, in the assay with DFO2036, in the assay on DIV14, with DIV17 and in the assay with DIV30 was “inactive” throughout. For the same compound, the Potency entry with Dd2 and in the assay with ECU was “inactive” each time.

With `O=C(O)c1cc(=O)c2c(OCC(O)COc3cccc4oc(C(=O)O)cc(=O)c34)cccc2o1`, the Potency entry in the assay on CP260, with CP262, in the assay on CP265, with CP266, with CP268 and in the assay with CP269 was “inactive” each time. In addition, the Potency result with CP286, with CP291, in the assay with CP297, in the assay with CP305, in the assay on CP315 and in the assay on CP325 was “inactive” each time. For the same compound, the Potency entry with CP329, with CP335, in the assay on DFO2036, with DIV14, in the assay on DIV17 and with DIV30 was “inactive” each time. For the same compound, the Potency entry in the assay with Dd2 and in the assay on ECU was “inactive” each time.

As for `CCC1=C(C)CN(C(=O)NCCc2ccc(S(=O)(=O)NC(=O)NC3CCC(C)CC3)cc2)C1=O` (stereo not given), the Potency result in the assay on CP260, with CP262, with CP265, in the assay on CP266, with CP268 and in the assay with CP269 was “inactive” each time. In addition, the Potency entry with CP286, with CP291, in the assay on CP297, with CP305, in the assay with CP315 and in the assay with CP325 was “inactive” each time. Moreover, the Potency entry with CP329, in the assay on CP335, with DFO2036, with DIV14, in the assay with DIV17 and in the assay with DIV30 was “inactive” throughout. In addition, the Potency entry with Dd2 and in the assay with ECU was “inactive” each time.

Consider `CN(C)c1ccc2nc3ccc(=[N+](C)C)cc-3sc2c1`, for which the Potency is 25.1 nM (active) with CP260; 19 nM (active) with CP262; 89.1 nM (active) with CP265; 75.7 nM (active) in the assay with CP266; 37.9 nM (active) in the assay with CP268; 84.9 nM (active) with CP269. Moreover, the Potency with CP286 is 12.6 nM (active); in the assay on CP291 it was 53.6 nM (active); in the assay with CP297, 67.5 nM (active); in the assay on CP305 it was 21.3 nM (active); in the assay on CP315 it was 151 nM (active); with CP325, 47.8 nM (active). Also, the Potency was 60.1 nM (active) with CP329; 37.9 nM (active) in the assay on CP335; 70.8 nM (active) in the assay on DFO2036; 26.9 nM (active) in the assay with DIV14; 19 nM (active) in the assay on DIV17; 67.5 nM (active) in the assay on DIV30. Moreover, the Potency was 39.8 nM (active) in the assay on Dd2 and 25.1 nM (active) in the assay on ECU.

Take `Nc1cccc2c1CN(C1CCC(=O)NC1=O)C2=O` (stereo not given): the Potency result in the assay on CP260, in the assay with CP262, in the assay on CP265, in the assay with CP266, in the assay with CP268 and in the assay on CP269 was “inactive” each time. Besides, the Potency entry in the assay on CP286, in the assay on CP291, with CP297, with CP305, with CP315 and in the assay on CP325 was “inactive” throughout. The Potency entry with CP329, with CP335, in the assay with DFO2036, with DIV14, in the assay with DIV17 and in the assay with DIV30 was “inactive” throughout. Also, the Potency result in the assay with Dd2 and with ECU was “inactive” in each case.

`Cc1ccc(C)c(OCCCC(C)(C)C(=O)O)c1`: the Potency result in the assay with CP260, in the assay with CP262, with CP265, with CP266, in the assay on CP268 and in the assay on CP269 was “inactive” each time. Further, the Potency entry in the assay with CP286, with CP291, in the assay with CP297, in the assay on CP305, with CP315 and in the assay with CP325 was “inactive” each time. The Potency result with CP329, in the assay with CP335, in the assay with DFO2036, with DIV14, with DIV17 and with DIV30 was “inactive” in each case. Besides, the Potency entry in the assay with Dd2 and in the assay with ECU was “inactive” throughout.

As to `CC1(C)CCC(C)(C)c2cc(NC(=O)c3ccc(C(=O)O)cc3)ccc21`, the Potency entry in the assay with CP260, in the assay with CP262, in the assay with CP265, in the assay with CP266, with CP268 and in the assay on CP269 was “inactive” in each case. Also, the Potency result in the assay with CP286, with CP291, with CP297, in the assay with CP305, in the assay with CP315 and with CP325 was “inactive” each time. For the same compound, the Potency entry in the assay on CP329, in the assay with CP335, in the assay on DFO2036, in the assay on DIV14, with DIV17 and in the assay with DIV30 was “inactive” in each case. The Potency entry in the assay on Dd2 and in the assay with ECU was “inactive” throughout.

Consider `CS(=O)(=O)OCCCCOS(C)(=O)=O`, for which the Potency entry with CP260, with CP262, in the assay with CP265, with CP266, in the assay with CP268 and in the assay with CP269 was “inactive” each time. In addition, the Potency entry with CP286, in the assay on CP291, in the assay with CP297, in the assay on CP305, in the assay with CP315 and with CP325 was “inactive” throughout. The Potency result with CP329, in the assay with CP335, with DFO2036, in the assay with DIV14, in the assay on DIV17 and in the assay on DIV30 was “inactive” in each case. The Potency result in the assay with Dd2 and in the assay with ECU was “inactive” in each case.

As for `CC1(C)NC(=O)N(c2ccc([N+](=O)[O-])c(C(F)(F)F)c2)C1=O`, the Potency entry in the assay with CP260, in the assay on CP262, in the assay on CP265, in the assay on CP266, with CP268 and in the assay on CP269 was “inactive” in each case. The Potency entry with CP286, with CP291, with CP297, with CP305, in the assay on CP315 and with CP325 was “inactive” each time. The Potency entry in the assay on CP329, with CP335, in the assay on DFO2036, with DIV14, in the assay with DIV17 and in the assay with DIV30 was “inactive” in each case. For the same compound, the Potency entry in the assay on Dd2 and in the assay on ECU was “inactive” throughout.

Regarding `CC(C)[C@H](N)C(=O)OCCOCn1cnc2c(=O)[nH]c(N)nc21`, the Potency entry with CP260, with CP262, with CP265, in the assay with CP266, with CP268 and in the assay on CP269 was “inactive” in each case. The Potency result in the assay with CP286, with CP291, in the assay with CP297, in the assay with CP305, in the assay with CP315 and in the assay with CP325 was “inactive” in each case. The Potency result in the assay with CP329, in the assay on CP335, in the assay with DFO2036, with DIV14, with DIV17 and in the assay on DIV30 was “inactive” in each case. The Potency result in the assay on Dd2 and in the assay on ECU was “inactive” throughout.

`CCCOc1ccc2nc(NC(=O)OC)[nH]c2c1`: the Potency entry with CP260, with CP262, in the assay with CP265, with CP266, in the assay on CP268 and with CP269 was “inactive” in each case. The Potency result with CP286, in the assay on CP291, in the assay on CP297, in the assay with CP305, with CP315 and in the assay on CP325 was “inactive” throughout. The Potency entry in the assay with CP329, in the assay with CP335, with DFO2036, in the assay on DIV14, in the assay with DIV17 and in the assay with DIV30 was “inactive” in each case. In addition, the Potency entry in the assay with Dd2 and with ECU was “inactive” in each case.

As for `O=C(O)c1cccc(-c2noc(-c3ccccc3F)n2)c1`, the Potency entry in the assay with CP260, in the assay on CP262, in the assay with CP265, in the assay with CP266, in the assay with CP268 and in the assay with CP269 was “inactive” throughout. Further, the Potency entry in the assay with CP286, in the assay on CP291, in the assay on CP297, with CP305, with CP315 and in the assay on CP325 was “inactive” throughout. For the same compound, the Potency result with CP329, in the assay with CP335, with DFO2036, in the assay on DIV14, in the assay on DIV17 and in the assay with DIV30 was “inactive” each time. For the same compound, the Potency entry in the assay with Dd2 and in the assay on ECU was “inactive” each time.

Values taken from PubChem BioAssay (NCATS).
